# Assay results: paper PMC8769072, “Proteome‐scale mapping of binding sites in the unstructured regions of the human proteome” (Molecular Systems Biology, 2022)
# OXSR1 434-527, O95747, sequence (O95747 434-527): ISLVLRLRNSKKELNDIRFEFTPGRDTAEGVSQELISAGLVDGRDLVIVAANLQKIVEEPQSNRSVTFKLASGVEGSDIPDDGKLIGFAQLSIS
# YAP1 169-207, P46937, sequence (P46937 169-207): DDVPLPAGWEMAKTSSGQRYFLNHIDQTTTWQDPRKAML
# PEX14 16-84, O75381, sequence (O75381 16-84): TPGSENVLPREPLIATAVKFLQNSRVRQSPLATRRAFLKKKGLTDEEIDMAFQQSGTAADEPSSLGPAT
# PDCD6IP 360-702, Q8WUM4, sequence (Q8WUM4 360-702): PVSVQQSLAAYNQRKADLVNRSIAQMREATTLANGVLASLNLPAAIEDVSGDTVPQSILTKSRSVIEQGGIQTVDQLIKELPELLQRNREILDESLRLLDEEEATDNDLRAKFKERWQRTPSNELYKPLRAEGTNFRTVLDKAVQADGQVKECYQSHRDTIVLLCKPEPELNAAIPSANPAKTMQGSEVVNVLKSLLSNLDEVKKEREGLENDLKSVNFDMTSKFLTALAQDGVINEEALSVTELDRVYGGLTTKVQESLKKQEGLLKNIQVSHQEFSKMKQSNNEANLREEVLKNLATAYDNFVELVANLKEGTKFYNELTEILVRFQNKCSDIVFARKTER
# NEDD4 890-928, P46934, sequence (P46934 890-928): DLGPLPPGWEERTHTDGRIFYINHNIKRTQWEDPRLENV
binder,measurement,setting,value
"TELQQLWKEVTSAHTA [FOXP1, Q9H334]",selected by phage display,"PEX14 16-84, O75381",confidence 3 (active)
"VVEGPWTLAALYPALP [GDPD4, Q6W3E5]",selected by phage display,"PDCD6IP 360-702, Q8WUM4",confidence 3 (active)
"LEDVSKPPAYAYPATP [TNRC18, O15417]",selected by phage display,"NEDD4 890-928, P46934",confidence 3 (active)
"VHDAVVNDNLETIWLL [BCORL1, Q5H9F3]",selected by phage display,"PEX14 16-84, O75381",confidence 3 (active)
"DLHHTPGYPTPPPYPF [C11orf53, Q8IXP5]",selected by phage display,"NEDD4 890-928, P46934",confidence 3 (active)
same,selected by phage display,"YAP1 169-207, P46937",confidence 3 (active)
"GLYPQLAVPDAFNSSR [DHX34, Q14147]",selected by phage display,"PDCD6IP 360-702, Q8WUM4",confidence 2 (active)
"YLEDLPPPPEYELAPS [GRSF1, Q12849]",selected by phage display,"NEDD4 890-928, P46934",confidence 2 (active)
"EDVKRHSSASFENVWL [IRS1, P35568]",selected by phage display,"PEX14 16-84, O75381",confidence 3 (active)
"TPLWEETMLKAWQHYL [WDFY4, Q6ZS81]",selected by phage display,"PEX14 16-84, O75381",confidence 2 (active)
"LGRDLYPNLAEERSRW [MCC, P23508]",selected by phage display,"PDCD6IP 360-702, Q8WUM4",confidence 3 (active)
"LYPPLINLWEGDSEKD [LRRN1, Q6UXK5]",selected by phage display,"PDCD6IP 360-702, Q8WUM4",confidence 4 (active)
"MDQNNSLPPYAQGLAS [TBP, P20226]",selected by phage display,"NEDD4 890-928, P46934",confidence 2 (active)
"FYLYPDLSRLSDPQVW [SLC6A11, P48066]",selected by phage display,"PDCD6IP 360-702, Q8WUM4",confidence 3 (active)
"WSLELEDQERHFLQQA [NUP62, P37198]",selected by phage display,"PEX14 16-84, O75381",confidence 2 (active)
"RAQPPDYTFPSGSGAH [PI4K2A, Q9BTU6]",selected by phage display,"NEDD4 890-928, P46934",confidence 2 (active)
"HGRYAEALEQHWQELQ [TONSL, Q96HA7]",selected by phage display,"PEX14 16-84, O75381",confidence 4 (active)
"FRVYPELPKPSISSNN [CEACAM5, P06731]",selected by phage display,"PDCD6IP 360-702, Q8WUM4",confidence 3 (active)
"EWYEEHAREQEQQRQL [TPCN1, Q9ULQ1]",selected by phage display,"PEX14 16-84, O75381",confidence 2 (active)
"EMGDWQEVWDENTGAY [FNBP4, Q8N3X1]",selected by phage display,"PEX14 16-84, O75381",confidence 3 (active)
"DATLASGRFTISTLLS [SLC12A3, P55017]",selected by phage display,"OXSR1 434-527, O95747",confidence 2 (active)
"DMPFDELLALYGYEAS [MIER2, Q8N344]",selected by phage display,"PDCD6IP 360-702, Q8WUM4",confidence 2 (active)
"KVVDIPTYEEAVSFPV [TMEM61, Q8N0U2]",selected by phage display,"NEDD4 890-928, P46934",confidence 2 (active)
"TKVGRFQVTTTANKVG [WNK1, Q9H4A3]",selected by phage display,"OXSR1 434-527, O95747",confidence 4 (active)
"DDLSVEWDAMGGKVQD [FSD1, Q9BTV5]",selected by phage display,"PEX14 16-84, O75381",confidence 4 (active)
"AWIRDYSSGGSSRTLD [TNKS1BP1, Q9C0C2]",selected by phage display,"PEX14 16-84, O75381",confidence 2 (active)
"SPASWERLLAYGWSHA [MIR1-1HG, Q9H1L0]",selected by phage display,"PEX14 16-84, O75381",confidence 3 (active)
"QLWHHDYLLGHLDDEG [TTC31, Q49AM3]",selected by phage display,"PEX14 16-84, O75381",confidence 2 (active)
"YKLYPGLSSYHERVGN [SH3YL1, Q96HL8]",selected by phage display,"PDCD6IP 360-702, Q8WUM4",confidence 3 (active)
SPAPTSRFSITHVSDS,selected by phage display,"OXSR1 434-527, O95747",confidence 2 (active)
"YPSLTNLKAQADTARA [UVSSA, Q2YD98]",selected by phage display,"PDCD6IP 360-702, Q8WUM4",confidence 2 (active)
"SEQYDSLLRQMWERMD [GTPBP1, O00178]",selected by phage display,"PEX14 16-84, O75381",confidence 2 (active)
"GKMSREPPPPYVTPAT [ESS2, Q96DF8]",selected by phage display,"NEDD4 890-928, P46934",confidence 4 (active)
same,selected by phage display,"YAP1 169-207, P46937",confidence 4 (active)
"LYPSTSSLLTNHQHEG [STAM, Q92783]",selected by phage display,"PDCD6IP 360-702, Q8WUM4",confidence 3 (active)
"ELEDEWQEVMGRFEGD [NFKBIL1, Q9UBC1]",selected by phage display,"PEX14 16-84, O75381",confidence 4 (active)
"SWNPPEYDGGAQISNY [TTN, Q8WZ42]",selected by phage display,"NEDD4 890-928, P46934",confidence 2 (active)
"HLPQAPPYTDAPPAYS [DAZAP2, Q15038]",selected by phage display,"NEDD4 890-928, P46934",confidence 3 (active)
"SENESLWKEVSELRAK [HSF2, Q03933]",selected by phage display,"PEX14 16-84, O75381",confidence 3 (active)
"SEEGKPQLVGRFQVTS [WNK4, Q96J92]",selected by phage display,"OXSR1 434-527, O95747",confidence 4 (active)
"VSNQPPKYTQPSLPSQ [ATN1, P54259]",selected by phage display,"NEDD4 890-928, P46934",confidence 3 (active)
same,selected by phage display,"YAP1 169-207, P46937",confidence 2 (active)
"DWSSQYSMVAGAGREN [LENG8, Q96PV6]",selected by phage display,"PEX14 16-84, O75381",confidence 3 (active)
"YPQDSLAQIKAVYANL [TSHZ1, Q6ZSZ6]",selected by phage display,"PDCD6IP 360-702, Q8WUM4",confidence 2 (active)
"NWNEWKTGRFLILQTE [DNAH2, Q9P225]",selected by phage display,"OXSR1 434-527, O95747",confidence 3 (active)
TPTPAPFSRFTVSPAP,selected by phage display,"OXSR1 434-527, O95747",confidence 3 (active)
"NNPVLNDLPQYMPPDF [STPG4, Q8N801]",selected by phage display,"NEDD4 890-928, P46934",confidence 3 (active)
"LAGPESPPPPYSRLSP [SMAD6, O43541]",selected by phage display,"NEDD4 890-928, P46934",confidence 3 (active)
"FSRFSVSPALETPGPP [LMTK3, Q96Q04]",selected by phage display,"OXSR1 434-527, O95747",confidence 2 (active)
"RDPEPPEPPTYRAQGV [BSN, Q9UPA5]",selected by phage display,"NEDD4 890-928, P46934",confidence 3 (active)
"SEEAKGRFRVNFVDPA [SLC12A2, P55011]",selected by phage display,"OXSR1 434-527, O95747",confidence 2 (active)
"AGSQAQELAEAWEGAR [RIMBP3, Q9UFD9]",selected by phage display,"PEX14 16-84, O75381",confidence 2 (active)
"DSVPSNTNRFQVSVIN [SLC12A1, Q13621]",selected by phage display,"OXSR1 434-527, O95747",confidence 4 (active)
"HKLTEREWAEEWKHLN [CBFA2T3, O75081]",selected by phage display,"PEX14 16-84, O75381",confidence 3 (active)
"RFEVAPAPEPASGAQK [PIK3R6, Q5UE93]",selected by phage display,"OXSR1 434-527, O95747",confidence 3 (active)
"RNSPPPYGFHLSPEEM [RHBDD1, Q8TEB9]",selected by phage display,"NEDD4 890-928, P46934",confidence 2 (active)
"STATSPDGGTTFEHLW [TP73, O15350]",selected by phage display,"PEX14 16-84, O75381",confidence 3 (active)
"WYPSLATMQESLRVKQ [GADD45GIP1, Q8TAE8]",selected by phage display,"PDCD6IP 360-702, Q8WUM4",confidence 3 (active)
"MPTNFTVVPVEAHADG [SLC12A7, Q9Y666]",selected by phage display,"OXSR1 434-527, O95747",confidence 2 (active)
"DSLQDSWATAAGTSRI [CPEB2, Q7Z5Q1]",selected by phage display,"PEX14 16-84, O75381",confidence 3 (active)
"SWLASYLADADALPSA [CAMTA1, Q9Y6Y1]",selected by phage display,"PEX14 16-84, O75381",confidence 3 (active)
"SSGGGSVTLDPLEHAW [SOWAHC, Q53LP3]",selected by phage display,"PEX14 16-84, O75381",confidence 3 (active)
"LALSDPGLEPPVYVPP [JCAD, Q9P266]",selected by phage display,"NEDD4 890-928, P46934",confidence 3 (active)
"SVVIPPPDYLEALSMG [BAIAP2L1, Q9UHR4]",selected by phage display,"NEDD4 890-928, P46934",confidence 4 (active)
same,selected by phage display,"YAP1 169-207, P46937",confidence 3 (active)
